These results are taken from PubChem BioAssay.

Broadly, the inhibition is the change of the read-out against control, counted positive when it falls.

A short description of assay [1]: antimalarial activity against Dd2 strain (AID 2302;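 active = growth inhibition above 50% at the single 2 µM test dose, taken to imply half-maximal potency below 2 µM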;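 note: 0% = DMSO untreated growth and 100% = chloroquine plus artemisinin killed control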). Particulars: P. falciparum Dd2 in RBCs, LDH growth readout, 72 h; at 2 µM; stronger effect = higher value.
Assay [2] is described as follows: HepG2 cytotoxicity, primary screen, cytotoxicity control for P. falciparum antimalarial project, cell-based, ATP luminescence (AID 2303;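 active = inhibition above 50%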;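 note: 0% = DMSO wells and 100% = digitonin-killed cells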). The conditions noted are these: HepG2 viability, 24-48 h, at 10 µM, stronger effect = higher value.
For assay [3], the target named is L-lactate dehydrogenase (Plasmodium falciparum (isolate CDC / Honduras)) (UniProt Q27743). Nature of the assay: PfLDH activity inhibition – cell lysate, 3D7 strain, counter-screen for P. falciparum growth inhibition project (AID 2304).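 Note: 0% = vehicle and 100% = reference inhibitor.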 The conditions noted are these: P. falciparum 3D7 crude extract, LDH APAD/NBT absorbance; at 2 µM; stronger effect = higher value.
Sequence of L-lactate dehydrogenase (Plasmodium falciparum (isolate CDC / Honduras)) (Q27743 whole entry, looked up): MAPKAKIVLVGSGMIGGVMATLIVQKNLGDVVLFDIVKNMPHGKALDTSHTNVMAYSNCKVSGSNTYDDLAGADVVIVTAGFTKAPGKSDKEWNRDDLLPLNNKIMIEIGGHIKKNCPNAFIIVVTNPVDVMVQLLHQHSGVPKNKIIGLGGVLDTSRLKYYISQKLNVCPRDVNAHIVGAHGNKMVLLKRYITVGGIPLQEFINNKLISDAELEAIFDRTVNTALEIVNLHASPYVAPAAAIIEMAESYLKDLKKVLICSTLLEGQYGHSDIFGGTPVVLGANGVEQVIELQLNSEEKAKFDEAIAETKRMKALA
A short description of assay [4]: inhibition of 3D7 malaria parasite growth – strain 3D7 (AID 2306).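 Note: 0% = DMSO wells and 100% = chloroquine plus artemisinin control wells.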 The conditions noted are these: P. falciparum 3D7 erythrocytic growth, LDH absorbance, 72 h; at 2 µM; stronger effect = higher value.
Assay [5] addresses Calcium-dependent protein kinase 1 (Plasmodium falciparum (isolate 3D7)) (UniProt P62344). Nature of the assay: PfCDPK1 kinase inhibitors, biochemical, TCAMS library (AID 1159585; cut-off not given, nearly all actives have IC50 up to about 0.98 µM;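 note: inhibitors leave more ATP so luminescence rises with inhibition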). The conditions noted are these: recombinant PfCDPK1, Kinase-Glo ATP depletion luminescence. In general terms: Kinase-Glo measures the ATP left after a reaction by luminescence.
Assay [6] has as its target Plasmodium falciparum protein kinase 6 (PK6, PF3D7_1337100) (UniProt Q8IDW1). Nature of the assay: PfPK6 kinase inhibitors, biochemical, TCAMS library (AID 1159586). Particulars: recombinant PfPK6, Kinase-Glo ATP depletion luminescence.
The target of assay [7] is Protein kinase 7 (PK7), Plasmodium falciparum 3D7 (PF3D7_0213400) (UniProt Q7YTF7). Description: inhibition of Plasmodium PK7 catalytic activity – biochemical, TCAMS antimalarial set, Kinase-Glo luminescence (AID 1159587). Particulars: recombinant PfPK7, Kinase-Glo ATP depletion luminescence.
Sequence of Protein kinase 7 (PK7), Plasmodium falciparum 3D7 (PF3D7_0213400) (Q7YTF7 1-343): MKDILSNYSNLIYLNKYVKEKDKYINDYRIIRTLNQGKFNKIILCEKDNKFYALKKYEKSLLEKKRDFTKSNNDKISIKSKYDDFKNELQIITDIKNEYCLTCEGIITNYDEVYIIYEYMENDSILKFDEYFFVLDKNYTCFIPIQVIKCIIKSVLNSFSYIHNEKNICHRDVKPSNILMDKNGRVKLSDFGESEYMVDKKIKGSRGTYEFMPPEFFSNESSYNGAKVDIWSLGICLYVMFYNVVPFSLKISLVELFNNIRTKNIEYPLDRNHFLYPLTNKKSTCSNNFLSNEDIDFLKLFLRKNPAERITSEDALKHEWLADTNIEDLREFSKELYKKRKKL
Assay [8] addresses Calcium-dependent protein kinase 4 (Plasmodium falciparum (isolate 3D7)) (UniProt Q8IBS5). Description: PfCDPK4 kinase inhibitors, biochemical, TCAMS library (AID 1159588; cut-off not given, nearly all actives have IC50 up to about 0.91 µM). Particulars: recombinant PfCDPK4, Kinase-Glo ATP depletion luminescence.

Structures are written as SMILES. A number with no mark means an inactive call. For some of these results: Results with a measured potency or affinity are listed apart. Calls of active or inactive are those of the source. Unless noted, the rule behind the calls is not given here.

Sequence of Calcium-dependent protein kinase 4 (Plasmodium falciparum (isolate 3D7)) (Q8IBS5 whole entry, looked up): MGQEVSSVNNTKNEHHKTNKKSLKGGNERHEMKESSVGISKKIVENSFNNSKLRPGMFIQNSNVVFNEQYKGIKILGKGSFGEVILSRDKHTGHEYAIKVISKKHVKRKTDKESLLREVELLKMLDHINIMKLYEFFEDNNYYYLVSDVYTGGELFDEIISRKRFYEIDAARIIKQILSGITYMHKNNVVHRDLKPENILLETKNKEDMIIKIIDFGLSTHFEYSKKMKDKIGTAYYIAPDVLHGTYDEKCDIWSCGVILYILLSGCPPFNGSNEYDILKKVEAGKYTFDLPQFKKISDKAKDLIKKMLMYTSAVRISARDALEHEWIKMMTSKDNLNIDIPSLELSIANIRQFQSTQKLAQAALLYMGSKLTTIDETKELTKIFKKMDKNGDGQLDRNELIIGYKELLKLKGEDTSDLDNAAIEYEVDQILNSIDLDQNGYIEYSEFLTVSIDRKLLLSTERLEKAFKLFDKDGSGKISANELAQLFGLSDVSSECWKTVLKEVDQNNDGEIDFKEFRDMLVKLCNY
Sequence of Calcium-dependent protein kinase 1 (Plasmodium falciparum (isolate 3D7)) (P62344 whole entry, looked up): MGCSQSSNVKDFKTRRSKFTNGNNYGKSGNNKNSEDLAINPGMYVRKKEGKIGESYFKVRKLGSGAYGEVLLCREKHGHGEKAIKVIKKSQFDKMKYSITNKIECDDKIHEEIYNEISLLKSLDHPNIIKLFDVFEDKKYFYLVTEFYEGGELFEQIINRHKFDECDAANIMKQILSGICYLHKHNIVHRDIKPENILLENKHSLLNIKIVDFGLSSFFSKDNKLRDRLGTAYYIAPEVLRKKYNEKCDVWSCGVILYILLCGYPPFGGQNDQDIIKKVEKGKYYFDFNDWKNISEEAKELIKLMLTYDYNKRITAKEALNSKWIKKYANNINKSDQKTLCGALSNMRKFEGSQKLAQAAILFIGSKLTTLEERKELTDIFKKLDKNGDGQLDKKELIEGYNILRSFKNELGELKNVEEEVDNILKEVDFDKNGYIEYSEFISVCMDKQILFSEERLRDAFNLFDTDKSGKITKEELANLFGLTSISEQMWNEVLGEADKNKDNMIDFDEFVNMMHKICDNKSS
Sequence of Plasmodium falciparum protein kinase 6 (PK6, PF3D7_1337100) (Q8IDW1 1-305): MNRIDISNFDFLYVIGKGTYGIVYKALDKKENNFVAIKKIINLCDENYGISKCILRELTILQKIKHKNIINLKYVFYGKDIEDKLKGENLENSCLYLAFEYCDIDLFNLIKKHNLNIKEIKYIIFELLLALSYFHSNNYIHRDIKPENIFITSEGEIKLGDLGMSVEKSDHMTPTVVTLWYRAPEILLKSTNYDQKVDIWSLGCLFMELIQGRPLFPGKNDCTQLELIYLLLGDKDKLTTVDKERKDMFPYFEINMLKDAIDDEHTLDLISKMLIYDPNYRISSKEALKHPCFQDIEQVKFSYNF

Consider `O=C(c1ccc2ccccc2n1)N1CCCc2cc(Br)ccc21`, for which the growth inhibition is 74% (active) in assay [1] and 97% (active) in assay [4]. Besides, the inhibition in assay [2] was 19%; in assay [3] it was -3%. The outcome in assay [5], in assay [6], in assay [7] and in assay [8] was inactive.
Regarding `O=C(Nc1cc(Cl)cc(Cl)c1)N[C@H]1CCN(CCCCCNC(=O)[C@@H]2C[C@H]2c2ccc(Cl)c(Cl)c2)C1`, the results for the growth inhibition in assay [1] and in assay [4] were -3% and 99% (active), respectively. In addition, the inhibition in assay [2] was 49%; in assay [3], 3%. In addition, the result in assay [5], in assay [6], in assay [7] and in assay [8] was inactive.
On to `OC(Cn1ccnc1)(c1ccc(Cl)cc1Cl)C1CCCCC1` (stereo not given), for which the figures for the growth inhibition in assay [1] and in assay [4] were 58% (active) and 98% (active), respectively. Further, the inhibition in assay [2] and in assay [3] was 7% each time. The result in assay [5], in assay [6], in assay [7] and in assay [8] was inactive.
For the molecule `O=C(NCCN1CCCCC1)N1CCCN(c2ncnc3cc(-c4ccccc4)sc23)CC1`, the growth inhibition is 80% (active) in assay [1] and 89% (active) in assay [4]. The inhibition in assay [2] was 2%; in assay [3] it was -1%. The result in assay [5], in assay [6], in assay [7] and in assay [8] was inactive.
Consider `O=C(/C=C/c1ccc(Cl)c(Cl)c1)NC1CCC(CN2CCC(c3nc4ccccc4n3CCCO)CC2)CC1` (stereo not given), for which the results for the growth inhibition in assay [1] and in assay [4] were 28% and 99% (active), respectively. The inhibition was 28% in assay [2] and -5% in assay [3]. In addition, the outcome in assay [5], in assay [6], in assay [7] and in assay [8] was inactive.
Turning to `COc1cc2c(c(Cl)c1OC)CCN(Cc1ccccc1)CC2c1ccc(C(N)=O)cc1` (stereo not given), the growth inhibition in assay [1] is 60% (active); in assay [4], 97% (active). In addition, the inhibition in assay [2] is 7%; in assay [3], -5%. The outcome in assay [5], in assay [6], in assay [7] and in assay [8] was inactive.
For `Cc1[nH]c(C)c(-c2ccc(-c3cccc(C(F)(F)F)c3)nc2)c(=O)c1Br`, the growth inhibition in assay [1] was 96% (active); in assay [4] it was 97% (active). Also, the values for the inhibition in assay [2] and in assay [3] were 28% and -4%, respectively. The result in assay [5], in assay [6], in assay [7] and in assay [8] was inactive.
As for `C/C=C/COc1ccc2ccccc2c1CNCCCCCCCCNCc1c(OC/C=C/C)ccc2ccccc12`, the growth inhibition in assay [1] is 86% (active); in assay [4], 87% (active). In addition, the inhibition in assay [2] is 100% (active); in assay [3], 3%. In addition, the outcome in assay [5], in assay [6], in assay [7] and in assay [8] was inactive.
Regarding `CCn1cnc2c(N3CCCCS3(=O)=O)cc(C(=O)N[C@@H](Cc3ccccc3)[C@H](O)CNC3CCOCC3)cc21`, the growth inhibition was 87% (active) in assay [1] and 99% (active) in assay [4]. In addition, the results for the inhibition in assay [2] and in assay [3] were 7% and 6%, respectively. Besides, the outcome in assay [5], in assay [6], in assay [7] and in assay [8] was inactive.
As to `COc1ccc2nccc([C@@H](O)CN3CCC(NCc4nc5ccccc5[nH]4)CC3)c2c1`, the growth inhibition in assay [1] is 2%; in assay [4] it was 92% (active). Also, the inhibition in assay [2] was 41%; in assay [3] it was 4%. Further, the outcome in assay [5], in assay [6], in assay [7] and in assay [8] was inactive.
For the molecule `COc1ccc(-c2ccc(CNCc3ccc(F)cc3)cc2)cc1S(=O)(=O)NCCN1CCCC1`, the results for the growth inhibition in assay [1] and in assay [4] were 33% and 98% (active), respectively. Besides, the inhibition is 24% in assay [2] and 3% in assay [3]. Moreover, the outcome in assay [5], in assay [6], in assay [7] and in assay [8] was inactive.
For the molecule `COc1ccc(C(=O)N2CCc3cc4nccc(N5CCN6CCC[C@H]6C5)c4cc32)cc1`, the growth inhibition was 50% (active) in assay [1] and 98% (active) in assay [4]. For the same molecule, the inhibition in assay [2] is 1%; in assay [3], -12%. Further, the outcome in assay [5], in assay [6], in assay [7] and in assay [8] was inactive.
Turning to `Cc1cccc2[nH]c(-c3ccc(-c4ccc(CNCCCN5CCCC5=O)cc4)s3)nc12`, the results for the growth inhibition in assay [1] and in assay [4] were 43% and 101% (active), respectively. Further, the inhibition was 17% in assay [2] and 2% in assay [3]. For the same molecule, the outcome in assay [5], in assay [6], in assay [7] and in assay [8] was inactive.
With `COc1ccc(NC(=O)c2ccc(NC(=O)c3ccc(Cl)cc3)cc2)cc1N1CCN(C)CC1`, the growth inhibition in assay [1] is 40%; in assay [4], 98% (active). Besides, the inhibition in assay [2] was 23%; in assay [3] it was -8%. For the same molecule, the result in assay [5], in assay [6], in assay [7] and in assay [8] was inactive.
As for `CCCCOc1ccc(-c2nc3ccccc3[nH]2)cc1`, the values for the growth inhibition in assay [1] and in assay [4] were 82% (active) and 86% (active), respectively. Also, the inhibition in assay [2] is 21%; in assay [3], -1%. The result in assay [5], in assay [6], in assay [7] and in assay [8] was inactive.
`O=C(NCc1ccc(Cl)c(Cl)c1)c1cccc(C2CCCN(Cc3ccc4nc[nH]c4c3)C2)c1` (stereo not given): the results for the growth inhibition in assay [1] and in assay [4] were 30% and 95% (active), respectively. Further, the inhibition was 3% in assay [2] and 5% in assay [3]. Besides, the result in assay [5], in assay [6], in assay [7] and in assay [8] was inactive.
`CCOc1ccccc1[C@H]1[C@H](C(=O)C(C)(C)C)N2c3ccc(Br)cc3C=CC2C12C(=O)c1ccccc1C2=O` (stereo not given in full): the growth inhibition in assay [1] was 94% (active); in assay [4], 95% (active). Moreover, the inhibition in assay [2] was 17%; in assay [3], 1%. Also, the result in assay [5], in assay [6], in assay [7] and in assay [8] was inactive.
For the molecule `O=C(CSc1nc(-c2ccccc2Cl)ns1)Nc1ccc2c(c1)OCO2`, the growth inhibition in assay [1] is 77% (active); in assay [4] it was 93% (active). Besides, the inhibition in assay [2] was -8%; in assay [3] it was -5%. Moreover, the result in assay [5], in assay [6], in assay [7] and in assay [8] was inactive.
Consider `COc1cc(Cc2cnc(N)nc2N)ccc1OCc1ccc(F)c(F)c1`, for which the growth inhibition in assay [1] is 31%; in assay [4], 90% (active). Moreover, the inhibition is 10% in assay [2] and 3% in assay [3]. Also, the result in assay [5], in assay [6], in assay [7] and in assay [8] was inactive.
Consider `Cc1ccc(N2CCN(C(=O)c3cccc(-c4cncc5nc(-c6ccco6)n(C)c45)c3)CC2)nc1`, for which the growth inhibition is 91% (active) in assay [1] and 94% (active) in assay [4]. The results for the inhibition in assay [2] and in assay [3] were -13% and -1%, respectively. Moreover, the result in assay [5], in assay [6], in assay [7] and in assay [8] was inactive.
